{
  "source": "the supplement of paper PMC7156485",
  "note": "± gives the standard deviation of the averaged measurements.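 Note: TDF denotes transformed human dermal fibroblasts of mesenchymal origin.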",
  "data": [
    {"system": "HCC1569", "assay": "cell number relative to DMSO (% of DMSO); higher = more cells (less growth inhibition / toxicity)", "details": "concentration: 10 µM; 24 h", "summary_of_the_method": "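After 24 h at 37 °C with compounds at 10 µM, in triplicate, HCC1569 and TDF cells were fixed with 3.7% formaldehyde. Immunostaining used a rabbit anti-H1.0 antibody and an AlexaFluor 647 secondary, with DAPI, and six fields per well were imaged at ×10. H1.0 nuclear intensity or cell number is presented as percent of the plate control, from the median of replicates, with HCC1569 values smoothed for positional effects.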", "values": [
      {"smiles": "O=C(C=Cc1ccc(O)cc1)CC(=O)C=Cc1ccc(O)cc1", "note": "[Bis demethoxycurcumin]", "cell number": 83.7},
      {"smiles": "CN1CCN(C2Cc3ccccc3Sc3ccc(Cl)cc32)CC1.O=C(O)C=CC(=O)O", "note": "(centres undefined)", "cell number": 82},
      {"smiles": "CNc1cc(NS(=O)(=O)c2ccc(N)cc2)nc(NC)n1.Cl.Cl", "note": "[Ro 04-6790 dihydrochoride]", "cell number": 107},
      {"smiles": "O=C(/C=C/c1cccnc1)NCCCCC1CCN(C(=O)c2ccccc2)CC1", "cell number": 106},
      {"smiles": "C=CCn1c(=O)c2c(nc(-c3ccc(S(=O)(=O)O)cc3)n2C)n(C)c1=O", "note": "[1-Allyl-3,7-dimethyl-8-p-sulfophenylxanthine]", "cell number": 102},
      {"smiles": "O=c1c(-c2ccc(O)cc2)coc2cc(OC3OC(CO)C(O)C(O)C3O)cc(O)c12", "note": "(centres undefined) [Genistin]", "cell number": 103},
      {"smiles": "O=C(NCCCN1CCOCC1)c1cnn2c(-c3ccccc3)cc(-c3ccccc3)nc12", "cell number": 95.3},
      {"smiles": "O=C([O-])C=CC(O)c1ccc(Cl)cc1.[Na+]", "note": "(centres undefined)", "cell number": 105},
      {"smiles": "O=C(O)CN(CCN(CC(=O)O)CC(=O)O)CCN(CC(=O)O)CC(=O)O", "note": "[Diethylenetriaminepentaacetic acid]", "cell number": 95.4},
      {"smiles": "Nc1nc2ccccc2c2ccccc12", "note": "[6-phenanthridinamine]", "cell number": 88.1},
      {"smiles": "CC(O)CCCC(O)C=CC1C(O)CC(=O)C1CC=CCCCC(=O)O", "note": "[19(R)-Hydroxy-prostaglandin E2]", "cell number": 98.1},
      {"smiles": "CCC(C)C1OC2(CCC1C)CC1CC(CC=C(C)C(OC3CC(OC)C(OC4CC(OC)C(O)C(C)O4)C(C)O3)C(C)C=CC=C3COC4C(O)C(C)=CC(C(=O)O1)C34O)O2", "note": "(centres undefined) [Ivermectin]", "cell number": "102 ± 2.5"},
      {"smiles": "NC(N)=Nc1nc(CSCCC(N)=NS(N)(=O)=O)cs1", "note": "[Famotidine]", "cell number": 102},
      {"smiles": "CC(OC1OCCN(Cc2nc(=O)[nH][nH]2)C1c1ccc(F)cc1)c1cc(C(F)(F)F)cc(C(F)(F)F)c1", "note": "(centres undefined) [Aprepitant]", "cell number": 101},
      {"smiles": "Nc1ncnc2c1cnn2-c1ccccc1", "cell number": 103},
      {"smiles": "O=S1(=O)CCN(CN2CCS(=O)(=O)NC2)CN1", "cell number": 98.4},
      {"smiles": "CC(C)(C)c1ccc(S(=O)(=O)Nc2ccc(-n3ccnc3)cc2)cc1", "note": "[Stem-Cell Factor/c-Kit Inhibitor, ISCK03]", "cell number": 100},
      {"smiles": "CN1CCN(C2=Nc3ccccc3Sc3ccc(Cl)cc32)CC1", "note": "[Clothiapine]", "cell number": 103},
      {"smiles": "OCC1OC(OC2OC=CC3C(O)C4OC4(CO)C23)C(O)C(O)C1O", "note": "(centres undefined) [Catalpol]", "cell number": 105},
      {"smiles": "CN1CCN(c2ccc3c(c2)NC(=C2C(=O)N=c4cccc(F)c4=C2N)N3)CC1", "cell number": 81.3},
      {"smiles": "NC(=O)C1=CN(C2OC(COP(=O)([O-])OP(=O)([O-])OCC3OC(n4cnc5c(N)ncnc54)C(OP(=O)([O-])[O-])C3O)C(O)C2O)C=CC1.[Na+].[Na+].[Na+].[Na+]", "note": "(centres undefined) [NADPH tetrasodium]", "cell number": 103},
      {"smiles": "CC(O)(P(=O)([O-])O)P(=O)([O-])O", "note": "[Etidronate]", "cell number": 101},
      {"smiles": "CCCCCC=CCC=CCC=CCCCCC(=O)O", "note": "[6(Z), 9(Z), 12(Z)-Octadecatrienoic Acid]", "cell number": 101},
      {"smiles": "C=CC(N)CCC(=O)O", "note": "(racemic)", "cell number": 92.9},
      {"smiles": "CCCCCCCCCCCCCCCCn1cc[n+](Cc2ccccc2)c1C.[I-]", "note": "[eEF-2 Kinase Inhibitor, NH125]", "cell number": 36.6},
      {"smiles": "O=C(C=Cc1ccc(O)c(O)c1)OCCc1ccccc1", "cell number": "74.8 ± 3.7"},
      {"smiles": "O=C1OC(=CBr)CCC1c1cccc2ccccc12", "note": "(centres undefined) [Bromoenol lactone]", "cell number": 97.3},
      {"smiles": "O=C(CCCCCCc1ccccc1)c1ncc(-c2ccccn2)o1", "note": "[7-phenyl-1-[5-(2-pyridinyl)-1,3-oxazol-2-yl]-1-heptanone]", "cell number": 104},
      {"smiles": "N#Cc1c(NC(=O)c2cccc3ccccc23)sc2c1CCCC2", "note": "[JNK Inhibitor IX]", "cell number": 62.6},
      {"smiles": "CCCCCC=CCC=CCC=CCC=CCCCC(=O)OC(CO)CO", "note": "[2-Arachidonoylglycerol]", "cell number": 104},
      {"smiles": "CCCCCCCCCCCCCCCCOCC(CO)OC", "note": "(centres undefined) [1-Hexadecyl-2-O-methyl-glycerol]", "cell number": 103},
      {"smiles": "COC1=CC(C)C2CC3OC(=O)CC4C(C)=C(OC)C(=O)C(C2(C)C1=O)C34C", "note": "(centres undefined) [Quassin]", "cell number": 101},
      {"smiles": "CCCOc1ccc2nc(NC(=O)OC)[nH]c2c1", "note": "[Oxibendazole]", "cell number": 62.8},
      {"smiles": "CC(N=C(NC#N)Nc1ccncc1)C(C)(C)C", "note": "(centres undefined) [Pinacidil]", "cell number": "103 ± 2.5"}
    ]}
  ]
}
